# In PubChem BioAssay (NCATS):
# Records with an inconclusive call do not appear. Unmarked numbers belong to inactive results. Activity calls are given as the source filed them. Calls follow the shape of the dose curve; as a rule, active = well fitted cell-killing curve with a large enough effect; inconclusive = small, poorly fitted or top-dose-only effect, or effect the other way; inactive = no such curve, though single readings can be large or run the other way.
# Assay: Viability qHTS for spleen associated tyrosine kinase inhibitor (SYKi) drug resistant MV4-11 cells (AID 1963824); also: nearly all actives have a fitted effect of over 35% in size
# Conditions: SYKi-resistant MV4-11 viability, CellTiter-Glo, 72 h; series mostly up to 45 µM; viability, % of control: at the top concentration
# Summary of the method: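 SYK-inhibitor-resistant MV4-11 AML cells were seeded at 500 per well onto compound and cultured 72 hours (37 °C, 5% CO2). CellTiter-Glo was then added, and after 10 min at room temperature, luminescence gave viability.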
# Potency is read from the fitted curve at half-maximal effect.
Compound,Potency,"viability, % of control"
Cc1ccc(NS(=O)(=O)c2cc3c(cc2Cl)CCC(=O)N3)cc1Cl,9.2 µM (active),–
Cc1ccccc1C(=O)Nc1ccc(C(=O)N2CCC[C@@H](O)c3cc(Cl)ccc32)c(C)c1,20.6 µM (active),–
Cc1cccc(C)c1OCc1cc(C(=O)N2CCC(c3ccncc3)CC2)no1,9.2 µM (active),–
CC(C)C(=O)OC[C@H]1O[C@H](O[C@H]2O[C@H](CO)[C@@H](O)[C@H](O)[C@H]2O)[C@H](O)[C@@H](O)[C@@H]1O,–,109% [at 17.3 µM]
CCCNCCOc1ccc(NC(=O)c2c[nH]c3c2C(=O)CCC3)cc1F,2.91 µM (active),–
C=C1CC/C=C(/CO)C(=O)C[C@@H]2[C@@H]1CC2(C)C,–,73.6%
C/C=C(\C)C(=O)O[C@H]1[C@@H](O[C@]2(COC(=O)CC(C)C)O[C@H](COC(=O)C(C)CC)[C@@H](OC(C)=O)[C@@H]2O)O[C@H](COC(C)=O)[C@@H](O)[C@@H]1O (stereo partly drawn),–,94.5% [at 17.3 µM]
CC(=O)O[C@@H]1[C@H](O[C@@H]2OC[C@](O)(CO)[C@H]2O)[C@@H](O[C@@H]2O[C@@H](C)[C@H](O)[C@@H](O)[C@H]2O)[C@H](OC(=O)[C@]23CCC(C)(C)C[C@H]2C2=CCC4[C@@]5(C)C[C@H](O)[C@H](O[C@@H]6O[C@H](C(=O)O)[C@@H](O)[C@H](O)[C@H]6O)[C@@](C)(C(=O)O)C5CC[C@@]4(C)[C@]2(C)CC3)O[C@@H]1C (stereo partly drawn),–,107% [at 9.25 µM]
COC(=O)/C=C/C=C/C(=O)OC1C=C2COC(=O)C2(O)C2(C)CCCC(C)(C)C12 (stereo not drawn),8.93 µM (active),–
O=C(c1ccccc1)c1ccc2nc(NC(=O)c3csc(C4CCN(c5ncnc6ccsc56)CC4)n3)[nH]c2c1,2.31 µM (active),–
Cc1nc2cc(C(=O)NCc3ccccn3)nn2c(C)c1Cc1cccc(Cl)c1,20.6 µM (active),–
CN1CCN(C(=O)c2cc3cc(Cl)ccc3[nH]2)CC1,8.2 µM (active),–
CCNC(=O)Nc1ccc(Oc2ncnc(N)c2/C=N/OC)cc1Cl,18.6 µM (active),–
CC1(C)NC2N(C1=O)c1ccccc1C2(O)CC(C(=O)O)n1cnc2ccccc2c1=O (stereo not drawn),–,95.7% [at 17.3 µM]
CCOC(=O)CCNc1cc(N2CCc3ccccc3CC2)nc(-c2cccnc2)n1,14.6 µM (active),–
O=C(NOCC(O)CO)c1cc(Br)c(F)c(F)c1Nc1ccc(I)cc1F (stereo not drawn),0.59 µM (active),–
COCC1OC(n2cnc3c(=O)[nH]cnc32)C(O)C1O (stereo not drawn),–,103%

Compound,Potency,"viability, % of control"
CC(C)Oc1ccc(-c2cnc3c(-c4ccnc5ccccc45)cnn3c2)cc1,4.11 µM (active),–
C=CC(C)(C)C12CC3C(=O)NC(Cc4cnc[nH]4)C(=O)N3C1Nc1ccccc12 (stereo not drawn),–,83%
C=C1C(=O)O[C@@H]2C[C@H](C)[C@@H]3CC(=O)C(C)=C3C[C@H]12,1.16 µM (active),–
CC(C)CC(=O)n1cc(C(N)=O)c(=O)cc1C(O)c1ccccc1 (stereo not drawn),–,84.5%
O=Nc1c(-c2c(O)[nH]c3ccc(F)cc23)[nH]c2ccccc12,0.058 µM (active),–
Cn1cc(S(=O)(=O)c2ccc(Cl)cc2)c2cccc(N3CCNCC3)c21,13 µM (active),–
CN(C(=O)CN(CCO)CC(=O)N(C)C(C)(C)Cc1ccccc1)C(C)(C)Cc1ccccc1,9.44 µM (active),–
COc1ccc(CN2CCN(C(=O)CCNC(=O)c3ccc(C(C)(C)C)cc3)CC2)cc1,9.2 µM (active),–
CCN(CC)CCNC(=O)c1c(C)[nH]c(/C=C2\C(=O)Nc3ccc(Cl)cc32)c1C,0.0146 µM (active),–
CC1=C2C[C@H]3OC(=O)[C@H](O)[C@@]4(O)[C@@H](C)[C@@H](O)[C@H](O)C([C@@]2(C)[C@H](O)[C@@H](O)C1)[C@@]34C (stereo partly drawn),14.3 µM (active),–
C/C=C/C=C/C(=O)OC1CC/C=C/C(O)C(O)C(CCC)OC1=O (stereo not drawn),–,65.4%
Nc1nc2c(c(=O)[nH]1)C[C@@H](CCc1ccc(C(=O)N[C@@H](CCC(=O)O)C(=O)O)cc1)CN2,0.0092 µM (active),–
C[C@@]12CC[C@@H]3[C@@](CC[C@H]4[C@@]3(C)CCC[C@@]4(C)C(=O)O)(CC1=O)C2,–,69.8%
C[C@]1(C(=O)Nc2ccc(F)nc2)CCCN1c1nc(Nc2cc(C3CC3)[nH]n2)c2cccn2n1,1.64 µM (active),–
COC(=O)C1=CO[C@@H](O[C@@H]2O[C@H](CO)[C@@H](O)[C@H](O)[C@H]2O)[C@@H]2[C@@H](C)[C@@H](O)C(O)[C@H]12 (stereo partly drawn),–,115% [at 17.3 µM]
COc1cccc(NCCC2(c3ccccc3)CC(C)(C)OC(C)(C)C2)c1,–,102%
